# The source made the active and inactive calls.
# How the values were obtained:
# [1] = tested on: Human papillomavirus type 1a protein E7 (residues 44-93); test: HPV1a E7 fragment binders on microarrays, primary screen, biochemical, small-molecule microarray, residues 44-93, 635 nm fluorescence (AID 1108); details: small-molecule microarray binding, fluorescence 635 nm; higher = more signal;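 also: E7 fragment applied at 1 µg/mL in TBST for 1 h at 4 C; score combines spot fluorescence with its signal to noise ratio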
# [2] = modulators of HCV replicon luciferase signal, primary screen, HCV replication inhibitor project, Huh7 cells, luciferase reporter (AID 1109); details: 48 h, higher = more signal;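 also: huh7 hepatoma cells harbouring a luciferase neomycin HCV replicon reporter; luciferase luminescence as measure of HCV replicon replication; test concentration not given here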
# [3] = biological target: Left-right determination factor 2 (Homo sapiens) (UniProt O00292); test: LEFTY2 binders on small-molecule microarrays, primary screen, biochemical, small-molecule microarray, 635 nm fluorescence scan (AID 1110); details: LEFTY2 binding, higher = more signal
# Sequence of Left-right determination factor 2 (Homo sapiens) (O00292 whole entry, looked up): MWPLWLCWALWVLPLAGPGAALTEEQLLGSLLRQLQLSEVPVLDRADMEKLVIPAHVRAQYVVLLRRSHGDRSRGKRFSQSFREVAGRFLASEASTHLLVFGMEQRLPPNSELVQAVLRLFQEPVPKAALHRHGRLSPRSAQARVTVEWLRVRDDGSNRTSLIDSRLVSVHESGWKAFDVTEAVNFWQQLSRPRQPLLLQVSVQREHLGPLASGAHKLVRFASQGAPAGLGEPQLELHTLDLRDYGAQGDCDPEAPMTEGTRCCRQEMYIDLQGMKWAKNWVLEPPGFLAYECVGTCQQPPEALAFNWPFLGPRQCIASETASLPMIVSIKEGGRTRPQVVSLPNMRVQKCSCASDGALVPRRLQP
# [4] = biological target: Calmodulin-1 (Homo sapiens) (UniProt P0DP23); test: CALM1 binders on microarrays, EGTA buffer, profiling panel, biochemical, small-molecule microarray, Cy5-labelled CALM1 (AID 1111); details: Cy5-CALM1 binding fluorescence, higher = more signal;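 also: labelled calmodulin applied in Tris saline Tween buffer holding calcium plus EGTA and DTT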
# [5] = biological target: Calmodulin-1 (Homo sapiens) (UniProt P0DP23); test: calcium-bound CALM1 binders on microarrays, profiling panel, artefact control for SMM control-protein annotation, biochemical, small-molecule microarray, Cy5-labelled CALM1, plus calcium (AID 1112); details: Cy5-CALM1 binding fluorescence, higher = more signal;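 also: score merges spot fluorescence with signal to noise from triplicate slides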
# [6] = small-molecule microarray binders of probe aWnt5a, primary screen, biochemical, biotinylated probe, 635/667 nm fluorescence (AID 1113); details: higher = more signal;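 also: score merges 667 nm fluorescence intensity with signal-to-noise per printed feature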
# [7] = small-molecule microarray binders of probe aShh, primary screen, biochemical, biotinylated probe, 635/667 nm fluorescence (AID 1114); details: higher = more signal;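 also: probe is biotin-labelled aShh protein from a stem cell growth factor screen; measures binding of labelled protein to compounds printed on the slide; score merges feature fluorescence at 667 nm with signal-to-noise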
# [8] = small-molecule microarray binders of probe aNog, primary screen, biochemical, biotinylated probe, 635/667 nm fluorescence (AID 1115); details: higher = more signal;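 also: probe is biotinylated aNog protein used at 0.15 µg/mL for 1 h at 4 C; z-score combines 667 nm fluorescence of each spot with its signal to noise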
# [9] = biological target: Torsin-1A-interacting protein 1 (Homo sapiens) (UniProt Q5JTV8); test: LAP1 binders from COS7 cell lysate, primary screen, small-molecule microarray, 635/667 nm fluorescence (AID 1116); details: COS7-hLAP1 lysate binding, 635 nm fluorescence, higher = more signal
# Sequence of Torsin-1A-interacting protein 1 (Homo sapiens) (Q5JTV8 whole entry, looked up): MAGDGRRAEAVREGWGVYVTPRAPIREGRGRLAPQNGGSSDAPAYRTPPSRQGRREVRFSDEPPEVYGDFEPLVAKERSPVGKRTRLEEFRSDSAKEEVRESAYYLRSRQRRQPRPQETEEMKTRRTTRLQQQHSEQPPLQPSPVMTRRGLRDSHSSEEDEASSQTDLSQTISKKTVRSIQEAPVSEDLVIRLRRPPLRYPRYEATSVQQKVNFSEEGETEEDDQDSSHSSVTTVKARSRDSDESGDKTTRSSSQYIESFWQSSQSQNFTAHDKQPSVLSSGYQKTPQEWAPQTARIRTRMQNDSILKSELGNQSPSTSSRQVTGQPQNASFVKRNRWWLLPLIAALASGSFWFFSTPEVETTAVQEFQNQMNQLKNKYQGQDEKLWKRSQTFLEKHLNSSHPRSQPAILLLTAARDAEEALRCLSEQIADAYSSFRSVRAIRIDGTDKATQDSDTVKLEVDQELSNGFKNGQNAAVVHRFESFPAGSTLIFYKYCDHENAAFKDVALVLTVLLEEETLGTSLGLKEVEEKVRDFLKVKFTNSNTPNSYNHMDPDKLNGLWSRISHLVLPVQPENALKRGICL
# [10] = biological target: Alpha-bungarotoxin (Bungarus multicinctus) (UniProt P60615); test: alpha-bungarotoxin binders on microarray, profiling panel, artefact control for SMM control protein annotation, biochemical, small-molecule microarray, Alexa647 label, 635/667 nm fluorescence (AID 1117); details: alpha-BTX-A647 binding fluorescence, higher = more signal
# Sequence of Alpha-bungarotoxin (Bungarus multicinctus) (P60615 whole entry, looked up): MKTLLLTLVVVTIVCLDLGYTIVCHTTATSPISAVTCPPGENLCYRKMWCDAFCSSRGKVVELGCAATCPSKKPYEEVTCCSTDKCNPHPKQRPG
# Albumin (Bos taurus) = Albumin (Bos taurus) (UniProt P02769); test: bovine serum albumin binders on microarray, profiling panel, artefact control for SMM control protein annotation, biochemical, small-molecule microarray, Alexa647 label, 635/667 nm fluorescence (AID 1118); details: BSA-A647 binding, fluorescence 635 nm, higher = more signal;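 also: score merges 667 nm emission intensity and signal-to-noise per printed compound spot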
# Sequence of Albumin (Bos taurus) (P02769 whole entry, looked up): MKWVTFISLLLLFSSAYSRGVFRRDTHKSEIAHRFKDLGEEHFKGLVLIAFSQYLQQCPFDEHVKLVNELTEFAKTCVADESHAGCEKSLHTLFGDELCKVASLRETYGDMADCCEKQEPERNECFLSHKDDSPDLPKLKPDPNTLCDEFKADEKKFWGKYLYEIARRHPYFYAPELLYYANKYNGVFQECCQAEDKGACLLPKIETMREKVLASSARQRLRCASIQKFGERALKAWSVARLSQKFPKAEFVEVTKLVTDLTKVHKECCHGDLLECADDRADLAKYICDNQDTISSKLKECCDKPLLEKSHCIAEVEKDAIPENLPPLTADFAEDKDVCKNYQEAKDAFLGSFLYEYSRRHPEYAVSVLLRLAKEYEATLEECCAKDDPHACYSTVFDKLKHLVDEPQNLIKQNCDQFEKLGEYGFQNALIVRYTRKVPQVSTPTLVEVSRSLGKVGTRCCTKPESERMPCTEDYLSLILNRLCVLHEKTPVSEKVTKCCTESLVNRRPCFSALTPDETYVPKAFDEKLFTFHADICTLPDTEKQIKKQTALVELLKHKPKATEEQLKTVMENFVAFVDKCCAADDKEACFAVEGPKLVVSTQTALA
# [11] = small-molecule microarray binders of probe aXIP, primary screen, biochemical, NeuroSMM set, 635/667 nm fluorescence (AID 1119); details: higher = more signal, called active from +8 up or from −8 down;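 also: probe is the protein aXip251-270 applied at 1 µg/mL to compound-printed slides; binding of probe to printed compounds measured as 667 nm fluorescence plus signal to noise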
# [12] = small-molecule binders of probe aNOTCH3, primary screen, biochemical, small-molecule microarray, 635/667 nm fluorescence (AID 1120); details: higher = more signal;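 also: probe is a biotin-tagged antibody raised against NOTCH3 rather than NOTCH3 protein; score merges spot fluorescence near 667 nm with spot signal to noise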
# [13] = small-molecule binders of probe aNOTCH2, primary screen, biochemical, small-molecule microarray, 635/667 nm fluorescence (AID 1121); details: higher = more signal;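 also: score merges feature fluorescence read at 667 nm with its signal to noise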
# [14] = biological target: Carbonic anhydrase 2 (Homo sapiens) (UniProt P00918); test: CAII small-molecule binders, profiling panel, biochemical, small-molecule microarray, Alexa647-labelled CAII (AID 1122); details: CAII-A647 binding fluorescence, higher = more signal
# [15] = COS7 lysate on small-molecule microarray, probe aHis, 635 nm (AID 1123); details: COS7 cell lysate, fluorescence, higher = more signal;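 also: z-score combines 667nm fluorescence intensity with signal-to-noise per printed compound spot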
# [16] = compound binding in COS7 lysate, probe aLAP1, primary screen, cell lysate, small-molecule microarray (AID 1124); details: probe aLAP1, fluorescence, higher = more signal;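 also: lysate comes from COS7 cells expressing LAP1 and is applied at 0.3 µg/mL; score merges spot fluorescence near 667 nm with signal-to-noise over triplicate slides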
# Sam68 (KHDRBS1) = test: Sam68 small-molecule binders, primary screen, biochemical, small-molecule microarray, 635 nm fluorescence (AID 1125); details: small-molecule microarray binding, higher = more signal;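 also: score merges 667 nm channel intensity with signal to noise over triplicate slides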
# [17] = tested on: Chordin-like protein 2 (CHRDL2); test: CHRDL2 small-molecule binders, primary screen, biochemical, small-molecule microarray, 635 nm fluorescence (AID 1126); details: small-molecule microarray binding, fluorescence 635 nm; higher = more signal;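 also: printed compound slides probed with Chrdl2 protein at 4 µg/mL for 1 h at 4 C; score merges 667 nm emission intensity with signal to noise over three replicate slides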
# [18] = biological target: Concanavalin-A (Canavalia ensiformis) (UniProt P02866); test: ConA small-molecule binders, primary screen, artefact control for SMM control protein annotation, biochemical, small-molecule microarray, Alexa647 label, 635 nm (AID 1127); details: ConA-A647 binding fluorescence, higher = more signal;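 also: z combines 667 nm emission intensity with signal-to-noise across three replicate slides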
# Sequence of Concanavalin-A (Canavalia ensiformis) (P02866 whole entry, looked up): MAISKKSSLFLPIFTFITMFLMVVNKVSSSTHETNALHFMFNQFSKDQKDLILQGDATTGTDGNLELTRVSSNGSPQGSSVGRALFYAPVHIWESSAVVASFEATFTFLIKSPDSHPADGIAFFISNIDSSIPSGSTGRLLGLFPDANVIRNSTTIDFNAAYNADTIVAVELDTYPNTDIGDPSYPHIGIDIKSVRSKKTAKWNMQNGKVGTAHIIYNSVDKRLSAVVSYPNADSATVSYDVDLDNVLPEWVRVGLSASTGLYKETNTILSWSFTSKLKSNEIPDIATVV
Structure (SMILES),composite z-score [1],z-score [2],composite z-score [3],composite z-score [4],composite z-score [5],composite z-score [6],composite z-score [7],composite z-score [8],composite z-score [9],composite z-score [10],composite z-score (Albumin (Bos taurus)),composite Z-score [11],composite z-score [12],composite z-score [13],composite z-score [14],composite z-score [15],composite z-score [16],composite z-score (Sam68 (KHDRBS1)),composite z-score [17],composite z-score [18]
CCOC(=O)C1=CCC(c2cc3ccccc3[nH]2)N(CCN2CC(C(=O)OCC)=CCC2c2cc3ccccc3[nH]2)C1 (stereo not given),1.34,-1.87,0.0083,0.884,-0.608,-0.0203,0.0639,0.302,0.0389,0.927,0.656,0.0551 (inactive),0.15,-0.108,0.521,4.05,0.674,1.29,0.106,1.14
CC=CC(O)C1C=CC2C(=O)NC(=O)C2N1Nc1ccc(Cl)cc1Cl (stereo not given),0.342,-0.0813,0.483,0.498,0.0224,-0.0194,0.199,0.353,0.685,0.64,0.7,1.23 (inactive),0.033,-0.0698,0.59,1.72,0.465,-0.227,0.853,-0.953
CCCCC(O)C1C=CC2C(=O)N(c3ccccc3)C(=O)C2N1Nc1ccc(C#N)cc1 (stereo not given),1.02,-0.115,0.123,1.06,0.929,-0.0125,0.337,1.19,0.385,1.01,0.859,0.22 (inactive),0.426,0.349,0.721,2.68,1.23,1.17,-0.0433,0.778
C=CC[C@@]1(C(=O)N(C)C)N=C(c2ccc(OCCCO)cc2)O[C@@H]1c1ccccc1CN=[N+]=[N-],1.42,-2.67,0.681,1.79,0.366,0.0293,0.246,0.0919,1.23,1.35,0.738,0.153 (inactive),0.438,0.0674,0.397,2.48,0.71,1.33,-0.201,1.12
COC(=O)[C@H](Cc1ccccc1)N1CC2=CCCC=C[C@@H]2[C@H]1[C@H](O)Cc1ccccc1,0.216,-1.74,-0.149,1.09,-0.749,-0.0977,0.427,1.79,0.545,0.831,0.0618,0.495 (inactive),0.17,-0.118,0.708,0.25,0.368,0.374,0.204,0.854
COCCOC(=O)N1C(=O)[C@@]2(c3cc(C#CCCO)ccc31)[C@H](c1ccc(OCCO)cc1)N1[C@H](c3ccccc3)[C@H](c3ccccc3)OC(=O)[C@H]1[C@@H]2C(=O)N1CCCCCCC1,0.371,-0.882,1.39,1.99,0.953,0.779,0.599,0.952,3.39,2.3,-0.226,2.1 (inactive),1.26,0.675,0.67,2.7,1.95,1.33,1.43,1.13
COc1ccc(C#Cc2ccc3c(c2)[C@]2(C(=O)N3)[C@H](C(=O)O)[C@H]3C(=O)O[C@H](c4ccccc4)[C@H](c4ccccc4)N3[C@@H]2c2ccccc2OCCO)cc1,0.263,-2.19,0.694,1.04,0.604,-0.235,0.0777,0.279,0.835,2.21,0.594,0.493 (inactive),-0.301,-0.0069,0.509,1.08,0.387,1.31,0.117,1.14
COC(=O)[C@@]1(Cc2ccccc2)[C@H]2c3cc(C(=O)N(C)C)n(Cc4ccc(C(F)(F)F)nc4)c3C[C@H]2CN1C(=O)c1ccccc1,1.49,-1.3,-0.287,1.9,1.14,0.223,0.941,2.05,1.91,0.82,0.463,-0.031 (inactive),0.39,0.329,0.849,3.31,0.427,1.3,-0.43,0.715
Cc1ccc(C(C)CC(O)C2C=CC3C(=O)N(C)C(=O)C3N2Nc2ccccc2)o1 (stereo not given),1.4,-0.955,0.79,0.0895,-0.0452,-0.0057,-0.0769,-0.213,0.163,0.6,0.264,-0.288 (inactive),0.318,-0.075,0.656,0.614,0.0421,1.3,0.122,0.617
O=C1NC(=O)C2C1C=CC(C(O)c1ccc(B(O)O)cc1)N2Nc1ccc(Cl)cc1Cl (stereo not given),-0.181,-0.693,-0.401,0.524,0.0583,-0.0721,-0.181,0.682,0.392,0.869,0.0179,0.168 (inactive),0.0864,0.119,0.753,0.546,-0.11,-0.597,0.0005,0.423
COc1ccc([Si](C)(C)[C@H]2[C@H](CCO)O[C@@]3(C(=O)N(Cc4cccc(N(C=O)c5ccccc5)c4)c4ccccc43)[C@@H]2C)cc1,1.39,-4.84,0.393,0.909,-0.507,-0.0269,0.0723,0.0199,0.124,0.751,0.291,-0.313 (inactive),0.059,-0.102,0.467,1.28,0.677,1.28,0.293,1.15

# Reference: PubChem BioAssay
